Hits are enriched below; roughly 2.3% of the tested compounds scored in any of these assays.
UHRF1 MBD2 ctr: UHRF1 methyl-DNA binding inhibition | Q96T88 | inhibition, % at 4.4 µM | 0.75% of 370,000 active | UHRF1 binding to methylated oligo, TR-FRET;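 further: UHRF1 SRA domain binding a hemimethylated CpG hairpin DNA probe; 0% = median of test compound wells and 100% = reference inhibitor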
MBD2 inh: inhibitors of human MBD2 binding to methylated oligonucleotide; inhibition, % at 4.4 µM; TR-FRET; Q9UBB5; 0.31% of 370,000 active; in the data active means inhibition above about 13%
Target sequence (Q9UBB5 whole entry, looked up): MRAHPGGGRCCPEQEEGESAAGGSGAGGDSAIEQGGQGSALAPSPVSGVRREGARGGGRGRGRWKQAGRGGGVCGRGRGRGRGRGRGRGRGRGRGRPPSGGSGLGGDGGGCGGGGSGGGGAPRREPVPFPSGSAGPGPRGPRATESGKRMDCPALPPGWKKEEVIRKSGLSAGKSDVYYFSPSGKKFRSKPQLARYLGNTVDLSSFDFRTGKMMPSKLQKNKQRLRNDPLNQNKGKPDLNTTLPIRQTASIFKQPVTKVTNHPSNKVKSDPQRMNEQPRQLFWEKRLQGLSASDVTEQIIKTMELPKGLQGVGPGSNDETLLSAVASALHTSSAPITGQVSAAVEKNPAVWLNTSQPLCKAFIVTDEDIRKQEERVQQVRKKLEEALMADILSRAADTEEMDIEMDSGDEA
PLC-gamma1 inh: inhibitors of human phospholipase C gamma1 | purified PLC-gamma1, fluorogenic substrate, fluorescence | P19174 | inhibition, % at 12.2 µM | AID 720700 | 0.84% of 370,000 active; in the data active means inhibition above about 9.5%
LEDGF integ inh: blocks HIV-1 LEDGF/p75-dependent DNA integration | inhibition, % at 3.7 µM | AID 743269 | TR-FRET IN-LEDGF/p75 DNA integration, Eu/Cy5 | 0.64% of 370,000 active;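 active means inhibition above the screen-wide mean plus 3 SD, cut at about 13% in these data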;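 further: signal is the Cy5 over europium emission ratio at 671 and 618 nm; 0% = plate median of compound wells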
PLC-beta3 inh: blocks human PLC-beta3 enzyme activity | Purified PLC-beta3, fluorogenic substrate, fluorescence | inhibition, % at 12.2 µM | 0.18% of 370,000 active; in the data active means inhibition above about 11%;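 further: 0% = median of compound wells on plate and 100% = full blocker control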
UHRF1 ctr MBD2: counter-screen for MBD2 inhibitors: human UHRF1 methylated DNA binding inhibitors. shares compounds with MBD2 inh. UHRF1 binding to methylated oligonucleotide, TR-FRET. inhibition, % at 4.4 µM. 25% of 1,000 active. AID 720530;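 further: UHRF1 SRA domain binding a labeled hemimethylated CpG hairpin DNA; 0% = vehicle only and 100% = reference inhibitor with vehicle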
MBD2 confirm: confirmation of human MBD2-DBD methylated oligonucleotide binding inhibitors; 26% of 1,000 active; shares compounds with MBD2 inh; AID 720531; TR-FRET MBD2-DBD binding to methylated oligonucleotide; inhibition, % at 4.4 µM; in the data active means inhibition above about 14%
PLCgamma1 ctr: counter-screen for PLC-beta3 inhibitors: inhibitors of human PLC-gamma1; shares compounds with PLC-gamma1 inh; purified PLC-gamma1, fluorogenic substrate, fluorescence; inhibition, % at 12.3 µM; 3.1% of 3,300 active; AID 743258; in the data active means inhibition above about 9.5%
PLCbeta3 conf: confirmation of human PLC-beta3 inhibitors; shares compounds with PLC-gamma1 inh; purified PLC-beta3, fluorogenic substrate fluorescence; inhibition, % at 12.3 µM; 1% of 3,300 active; AID 743261; in the data active means inhibition above about 11%
IN multimer up: activates HIV-1 integrase multimerization in LEDGF counter-screen; shares compounds with LEDGF integ inh; TR-FRET HIV-1 integrase multimerization, biochemical; activation, % at 7.7 µM; 17% of 2,000 active; in the data active means activation above about 8.9%
TRFRET interf: counter-screen for LEDGF/p75 integration inhibitors: TR-FRET optical interference. shares compounds with LEDGF integ inh. TR-FRET optical interference counterscreen, HIV-1 IN multimerization. inhibition, % at 7.7 µM. 2,000 tested, under 10 active;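 active means inhibition above the mean over all tested compounds plus 3 SD, which no compound reached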;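 further: 0% = integrase with antibodies and DMSO and 100% = antibodies without integrase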
LEDGF integ conf: LEDGF/p75-dependent HIV-1 integration inhibition, confirmation | TR-FRET LEDGF/p75-dependent HIV-1 integration, biochemical | shares compounds with LEDGF integ inh | AID 1053136 | 36% of 2,000 active | inhibition, % at 3.7 µM; in the data active means inhibition above about 14%
The depositor's hits bear a star; i = inactive; / = not tested or not shown. Unless noted, no stated cut-off is given here; in the data, active means inhibition above about 21%; inactive means the rest.

SMILES	UHRF1 MBD2 ctr	MBD2 inh	PLC-gamma1 inh	LEDGF integ inh	PLC-beta3 inh	UHRF1 ctr MBD2	MBD2 confirm	IN multimer up	TRFRET interf	LEDGF integ conf	others
C=CCn1c(SCC(=O)Nc2ccc(CCCC)cc2)nnc1-c1ccc(Cl)cc1	0	-3	-2	1	0	/	/	/	/	/
CCCCN1Cc2c(nc3cc(-c4ccco4)[nH]n3c2=O)C1=O	63*	25*	i	32*	-489	7	4	4	-14	8
COc1ccc(Cn2cc(COC(=O)NCC(C)C)nn2)cc1	-1	0	-2	-3	-2	/	/	/	/	/
CN(C)S(=O)(=O)c1cccc(C(=O)N/N=C\c2ccc(-c3ccccn3)cc2)c1	-1	3	-2	-3	-6	/	/	/	/	/
CCn1c(C)nc2cc(C(=O)N/N=C/c3ccc(O)c(O)c3O)ccc21	19	16*	-1	73*	-9	3	2	52*	-264	70*
C=C(C)C(=O)Nc1cccc(C2=NOC3(C2)C[C@@H](C(N)=O)N(C(=O)/C(C)=C/C)C3)c1 (some centres not stated)	89*	38*	1	39*	0	91*	69*	57*	-285	52*
CCc1cc(=O)oc2cc(C)c(CN3CCCC3)c(O)c12	32*	15*	-32	35*	-63	16	11	6	-30	40*
COc1cccc(C(C)(O)c2nc(-c3ccc(Cl)cc3)cs2)c1 (configuration not stated)	1	3	2	-4	-1	/	/	/	/	/
Cn1cccc1CC(=O)NN=C/C=C\c1ccco1	85*	66*	-11	81*	-9	5	7	11*	-54	31*
CC1(C)CC(CC(=O)NC(=S)Nc2ccc([N+](=O)[O-])cc2)C(=O)O1 (configuration not stated)	7	-1	0	2	0	/	/	/	/	/
COC(=O)c1cc(O)cc(OC)c1Oc1cc(C)cc(O)c1C(=O)O	29*	14*	-6	19*	-11	56*	30*	40*	-202	58*
C/C(C=NNC(=O)CSc1nc2ccccc2n1C)=C\c1ccccc1	-1	-1	0	0	1	/	/	/	/	/
O=C(O)c1ccc(-n2c(-c3cc(-c4ccco4)[nH]n3)n[nH]c2=S)cc1	83*	27*	31*	53*	9	73*	23*	10*	-52	42*	PLCgamma1 ctr=23*;PLCbeta3 conf=10
CCOC(=O)C1Nc2ccc(C(=O)O)cc2C2C=CCC12 (configuration not stated)	72*	27*	2	67*	-15	48*	11	45*	-162	60*
O=C(COC(=O)c1ccc(Sc2ncn[nH]2)c([N+](=O)[O-])c1)Nc1ccc(Cl)c(Cl)c1	0	-1	2	-1	-2	/	/	/	/	/
CC(C)C[C@@H]1COc2cccc(F)c2S(=O)(=O)N1C	0	-4	0	4	2	/	/	/	/	/
O=C1CC(=O)N(Cc2ccco2)C(=O)N1	93*	64*	1	89*	-7	100*	74*	18*	-90	87*
COC(=O)[C@]12C[C@H](CC(=O)NCc3cccs3)C(=O)N(Cc3ccco3)C1=C[C@H](C(C)(C)C)O[C@@H]2C	2	2	0	-1	-2	/	/	/	/	/
CCCC1C(c2ccc(OC)cc2)C(C#N)(C#N)C2(C#N)CC1(N)NC2=O (configuration not stated)	1	5	1	-3	-7	/	/	/	/	/
Cc1nc(N(C)C)c2sc(=S)n(-c3ccccc3)c2n1	11	6	2	-1	2	/	/	/	/	/
O=C(O)c1cc(O)c2c(c1)[C@H]([C@H]1c3cc(C(=O)O)cc(O)c3C(=O)c3c(O[C@@H]4O[C@H](CO)[C@@H](O)[C@H](O)[C@H]4O)cccc31)c1cccc(OC3O[C@H](CO)[C@@H](O)[C@H](O)[C@H]3O)c1C2=O (some centres not stated)	73*	33*	33*	82*	19*	90*	94*	74*	-261	80*	PLCgamma1 ctr=28*;PLCbeta3 conf=7
O=C(CSc1nc2ccccc2[nH]1)NN=Cc1c(F)cccc1Cl	-1	1	-1	3	-2	/	/	/	/	/
Cc1[nH]n(-c2ccccc2)c(=O)c1C(c1ccc(O)c([N+](=O)[O-])c1)c1c(C)[nH]n(-c2ccccc2)c1=O	15	15*	22*	38*	10	2	-4	4	-19	-4	PLCgamma1 ctr=-3;PLCbeta3 conf=-2
COc1cc(NS(=O)(=O)c2ccc(C)cc2)c2ncccc2c1	0	-2	-62	-26	-54	/	/	/	/	/
O=C(CCc1nc(-c2ccc(Cl)cc2)no1)OCc1ccc(Br)cc1	28*	15*	4	16*	1	6	5	0	2	-4
SMILES	UHRF1 MBD2 ctr	MBD2 inh	PLC-gamma1 inh	LEDGF integ inh	PLC-beta3 inh	UHRF1 ctr MBD2	MBD2 confirm	IN multimer up	TRFRET interf	LEDGF integ conf	others
COCCCNC(=O)C[C@H]1C[C@H](C(=O)N2CCCCC2)[C@@]2(CCc3ccccc3)c3[nH]c4ccc(Cl)cc4c3CCN2C1=O	-2	-1	2	-1	-1	/	/	/	/	/
N#Cc1c(SCC(=O)Nc2nncs2)sc2c(O)cc(=O)[nH]c12	48*	18*	-11	20*	-32	43*	23*	29*	-146	26*
COc1ccc(/C=C/C(=O)OCC(=O)NCCC2=CCCCC2)cc1	-4	5	-4	0	-3	/	/	/	/	/
O=C1NC(=S)NC1=Cc1ccco1	61*	21*	-5	56*	-37	19	4	7	-34	41*
COc1ccccc1C=NNC(=O)NN=Cc1ccccc1OC	-3	1	-1	0	-2	/	/	/	/	/
COC(=O)c1sc2nc(-c3ccco3)ccc2c1N	55*	16*	-147	52*	-199	8	-1	5	-24	8
O=C1CCC(=O)c2ccc3c4c(ccc1c24)CC3	66*	36*	-97	44*	-141	6	1	-1	4	-1
